Data published in PubChem BioAssay.
Inconclusive results are not listed. The source made the active and inactive calls.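 Rule for the calls, unless noted: active = Her2 level under about 52% in both replicate screens, with viability over 70% of control (limit read from the data); inconclusive = Her2 under the limit in one screen only, or viability under 70%; inactive = Her2 level above the set limit.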

What was measured:
[1] = reducers of endogenous Her2 protein level, primary screen, SKBR3 breast tumor cells, AlphaScreen, ATP viability (AID 461); conditions: 18-24 h, measured here: SKBR3 viability, ATP luminescence, at 10 µM;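 for Her2 level: lower value means less Her2 protein in the cells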;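 for viability: percent of carrier control wells set as 100% viability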
[2] = molecular target: Receptor tyrosine-protein kinase erbB-2 (Homo sapiens) (UniProt P04626); test: as above; conditions: 18-24 h, at 10 µM, stronger effect = lower value
Chain of Receptor tyrosine-protein kinase erbB-2 (Homo sapiens) (P04626 whole entry, looked up): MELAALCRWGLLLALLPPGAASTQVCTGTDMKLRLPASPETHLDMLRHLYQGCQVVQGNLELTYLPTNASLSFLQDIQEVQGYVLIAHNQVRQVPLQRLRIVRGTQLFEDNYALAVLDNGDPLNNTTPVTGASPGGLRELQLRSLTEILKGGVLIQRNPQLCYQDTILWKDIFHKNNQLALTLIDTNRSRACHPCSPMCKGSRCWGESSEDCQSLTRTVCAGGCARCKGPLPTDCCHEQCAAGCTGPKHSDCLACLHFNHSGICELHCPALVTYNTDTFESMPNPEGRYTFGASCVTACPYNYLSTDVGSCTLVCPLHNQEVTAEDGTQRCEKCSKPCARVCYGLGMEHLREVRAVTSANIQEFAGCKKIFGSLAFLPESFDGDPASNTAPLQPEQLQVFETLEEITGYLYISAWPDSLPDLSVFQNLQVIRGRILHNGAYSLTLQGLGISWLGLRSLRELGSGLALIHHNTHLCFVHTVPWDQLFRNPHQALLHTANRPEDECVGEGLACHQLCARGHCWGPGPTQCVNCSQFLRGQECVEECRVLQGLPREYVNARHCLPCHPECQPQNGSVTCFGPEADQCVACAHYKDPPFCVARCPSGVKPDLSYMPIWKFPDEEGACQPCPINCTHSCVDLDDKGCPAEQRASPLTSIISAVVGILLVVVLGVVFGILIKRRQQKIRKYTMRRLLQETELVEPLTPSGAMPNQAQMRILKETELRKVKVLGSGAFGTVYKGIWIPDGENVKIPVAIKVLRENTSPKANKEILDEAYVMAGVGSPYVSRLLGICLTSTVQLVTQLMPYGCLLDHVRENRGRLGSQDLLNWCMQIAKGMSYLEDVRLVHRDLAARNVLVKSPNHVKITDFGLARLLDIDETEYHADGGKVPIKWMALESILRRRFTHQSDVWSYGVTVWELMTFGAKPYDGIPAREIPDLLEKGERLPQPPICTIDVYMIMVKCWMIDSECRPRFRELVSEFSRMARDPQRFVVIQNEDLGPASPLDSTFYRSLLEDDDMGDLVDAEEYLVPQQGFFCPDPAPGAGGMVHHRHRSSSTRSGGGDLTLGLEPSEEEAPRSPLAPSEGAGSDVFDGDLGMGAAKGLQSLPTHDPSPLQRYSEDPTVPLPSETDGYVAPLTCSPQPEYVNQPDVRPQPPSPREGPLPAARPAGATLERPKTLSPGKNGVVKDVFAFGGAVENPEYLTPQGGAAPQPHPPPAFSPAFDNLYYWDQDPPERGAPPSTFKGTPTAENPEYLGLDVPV

[3] = SK-BR-3 cell growth inhibitors, pilot screen, 24 h, human (AID 572;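 active = viability at or below 10% of carrier control in both of two separate runs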;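 note: compound exposure lasted between 18 and 24 h rather than exactly 24 h; 100% = carrier-treated control wells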); conditions: SK-BR-3 viability, CellTiter-Glo luminescence, at 10 µM, stronger effect = lower value
[4] = HUVEC growth inhibition – cell-based, human, primary screen (AID 575;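 active = viability at or below 30% in both replicate assays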;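 note: 100% = median of untreated cell wells with 0.1% DMSO on each plate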); conditions: HUVEC proliferation, CellTiter-Glo luminescence, 72 h; at 10 µM; stronger effect = lower value
[5] = growth inhibitors of H69AR lung tumor, primary screen, human, duplicate replicates (AID 580;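 active = viability at or under a set limit in both replicates, limit being median viability minus 3 SD, cut at about 48% in these data, passing the limit was not always enough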;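 note: 100% = mean luminescence of untreated wells and 0% = no signal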); conditions: H69AR lung tumor cells viability, ATP luminescence, 72 h; at 10 µM; stronger effect = lower value
[6] = reversal of MRP1-mediated doxorubicin resistance, pilot screen, H69AR cells, doxorubicin co-treatment (AID 601;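 active = viability loss from added drug above about 55%, and viability with drug at most 40%, in both replicates, limit read from the data, passing the limit was not always enough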); conditions: CellTiter-Glo, 72 h, at 10 µM; for differential viability (reversal): stronger effect = higher value
[7] = 384-well plate pilot, post-Golgi transport modulator project, inhibition of yeast transport mutant growth (AID 636; in the data active = inhibition above about 31%); conditions: absorbance 615 nm, about 18 h, stronger effect = higher value
[8] = growth suppression of yeast trafficking mutant, preliminary HTS, modulators of trafficking downstream of Golgi apparatus project, 1536-format plate, OD 615 nm (AID 637; in the data active = inhibition above about 30%); conditions: yeast transport mutant growth, absorbance 615 nm, 18 h; stronger effect = higher value
[9] = OD615 S. cerevisiae growth inhibition, permissive medium, pilot counter-assay, permissive growth control for S. cerevisiae lifespan shortening project (AID 705;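 active = growth inhibition above 25% in both replicates, a cutoff set 3 SD above the mean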); conditions: OD615, 24 h, at 10 µM, stronger effect = higher value
[10] = Restrictive medium S. cerevisiae growth inhibition, OD615, pilot screen of yeast lifespan reduction project, restrictive growth control (AID 706;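 active = growth inhibition above a set limit, 3 SD over mean compound inhibition, in both replicates, cut at about 43% in these data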;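 note: modified DeaD lifespan yeast strain shifted to restrictive glucose medium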); conditions: OD615, 48 h, at 10 µM, stronger effect = higher value
[11] = viability gain of MRP-1-high H69AR cells under doxorubicin, pilot screen, MRP-1 activator project, CellTiter-Glo, duplicate (AID 807;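 active = viability increase at or above a cutoff of the median across tested compounds plus 3 SD, cut at about 8.5% in these data, passing the limit was not always enough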;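 note: compound pretreatment 18-22 h then 72 h combined with doxorubicin; 0% = doxorubicin alone and 100% = vehicle without doxorubicin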); conditions: H69AR viability with doxorubicin, CellTiter-Glo luminescence; at 10 µM; stronger effect = higher value
[12] = growth suppression of beta-catenin knockout HCT116, pilot screen, human colon tumor cells (AID 823;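 active = cell viability at or below a set limit in both duplicate runs, the limit being the all-compound median minus 4 SD, cut at about 23% in these data, passing the limit was not always enough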;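 note: 0% = wells killed by 20 µM Hyamine and 100% = untreated DMSO cell wells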); conditions: CellTiter-Glo, 60 h, at 10 µM, stronger effect = lower value
[13] = growth suppression of PTEN-deleted HCT116, pilot screen, cell-based, HCT116 clonal line, CellTiter-Glo (AID 824;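 active = viability at or below 27.92% in each of two runs, the all-compound median minus 4 SD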;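 note: 0% = 20 µM Hyamine control and 100% = vehicle cell control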); conditions: 60 h, at 10 µM, stronger effect = lower value
[14] = inhibitors of the yeast RAM network, pilot screen, dse1pr::URA3 reporter, 5-FOA selection (AID 869;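 active = inhibition over a set limit, the all-compound mean plus 3 SD, in both replicate runs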;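 note: 0% = DMSO wells with no growth and 100% = 10 µM 1-NA-PP1 with full growth; RAM network block rescues cells from 5-FOA so hits raise OD615 growth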); conditions: S. cerevisiae dse1pr::URA3 5-FOA growth, OD615, 2 d; at 10 µM; stronger effect = higher value; strain carries analog-sensitive mutant Cbk1 kinase
[15] = RAM signaling pathway blockade in yeast – S. cerevisiae, Pdr1DBD-CYC8 efflux-inhibited sensitized strain, primary screen (AID 1298;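 active = RAM network inhibition above 8.4% in each of two replicates, 3 SD over the compound average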;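 note: 0% = DMSO untreated cells without growth and 100% = 10 µM 1-NA-PP1 full growth; higher means more yeast growth rescued from 5-FOA killing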); conditions: S. cerevisiae cbk1-as DSE1-URA3 strain, 5-FOA growth OD615, 2 d; at 50 µM; stronger effect = higher value
[16] = H69AR cells + 2 uM doxorubicin, measured here: viability with 2 uM doxorubicin, stronger effect = lower value
[17] = H69AR cells, compound alone cytotoxicity

Row | Compound | viability [1] [%] | Her2 level [2] | viability [3] | viability [4] | viability [5] | differential viability (reversal) ([6]; H69AR cells + 2 uM doxorubicin) | viability [6, 16] [%] | viability [6, 17] [%] | inhibition [7] | inhibition [8] | growth inhibition [9] | growth inhibition [10] | viability increase [11] | viability [12] | viability [13] | inhibition [14] | RAM network inhibition [15]
1 | CSc1cccc(NS(=O)(=O)c2ccccc2)c1 | 78.5 | 88% (inactive) | 78.5% (inactive) | 107% (inactive) | 88.7% (inactive) | 1.02% (inactive) | 87.7 | 88.7 | -0.9% (inactive) | -5.33% (inactive) | -0.535% (inactive) | 3.39% (inactive) | 0.44% (inactive) | 92.1% (inactive) | 95% (inactive) | 0.96% (inactive) | 0.21% (inactive)
2 | COc1cccc(C2C(C(=O)c3ccc(C)o3)=C(O)C(=O)N2CCCN(C)C)c1 (stereo not given) | 99.5 | 90.5% (inactive) | 99.5% (inactive) | 100% (inactive) | 108% (inactive) | 12.6% (inactive) | 95 | 108 | -4.73% (inactive) | 7.14% (inactive) | -10.7% (inactive) | -11.7% (inactive) | -1.16% (inactive) | 102% (inactive) | 96.1% (inactive) | -0.125% (inactive) | 1.67% (inactive)
3 | O=C(c1sc2ccccc2c1Cl)N(Cc1cccs1)C1CCS(=O)(=O)C1 (stereo not given) | 100 | 100% (inactive) | 100% (inactive) | 73.2% (inactive) | 85.5% (inactive) | 3.69% (inactive) | 81.8 | 85.5 | 1.07% (inactive) | 0.17% (inactive) | -7.52% (inactive) | -11.5% (inactive) | -4.05% (inactive) | 92.2% (inactive) | 86.5% (inactive) | 0.395% (inactive) | 7.16% (inactive)
4 | CCOC(=O)CN1CC23C=CC(O2)C(C(=O)Nc2ccc(OCC)cc2)C3C1=O (stereo not given) | 100 | 96% (inactive) | 100% (inactive) | 102% (inactive) | 96.4% (inactive) | 7.16% (inactive) | 89.2 | 96.4 | -4.53% (inactive) | 0.49% (inactive) | 17% (inactive) | 13.4% (inactive) | -0.57% (inactive) | 112% (inactive) | 105% (inactive) | 2.22% (inactive) | 0.21% (inactive)
5 | Cc1cccc(CN2CCC(CNC(=O)C3CCCN(S(=O)(=O)c4cnc[nH]4)C3)CC2)c1 (stereo not given) | 98 | 95.5% (inactive) | 98% (inactive) | 98.8% (inactive) | 89.8% (inactive) | 2.14% (inactive) | 87.6 | 89.8 | -5.2% (inactive) | -0.66% (inactive) | -0.3% (inactive) | -2.77% (inactive) | 0.07% (inactive) | 101% (inactive) | 106% (inactive) | 1.33% (inactive) | 4.03% (inactive)
6 | COc1ccc(OC)c(NC(=O)c2nnn(Cc3ccc(Br)cc3F)c2N)c1 | 80 | 88% (inactive) | 80% (inactive) | 40.9% (inactive) | 75.7% (inactive) | 16.7% (inactive) | 58.9 | 75.7 | 1.07% (inactive) | -0.49% (inactive) | -0.51% (inactive) | -7.43% (inactive) | 0.57% (inactive) | 69.5% (inactive) | 66.1% (inactive) | 1.21% (inactive) | 4.25% (inactive)
7 | CCCCCn1c(=O)[nH]c2cc(C(=O)NCCCN3CCCCC3)ccc2c1=O | 76 | 74.5% (inactive) | 76% (inactive) | 86.5% (inactive) | 88.7% (inactive) | 6.66% (inactive) | 82 | 88.7 | -6.76% (inactive) | 5.33% (inactive) | -6.6% (inactive) | 6.35% (inactive) | -2.74% (inactive) | 75.1% (inactive) | 77.5% (inactive) | -0.475% (inactive) | 0.41% (inactive)
8 | COc1ccc(NC(=O)C2CCCCN2S(=O)(=O)c2ccc(F)cc2)cc1 (stereo not given) | 91 | 93% (inactive) | 91% (inactive) | 91.4% (inactive) | 89.2% (inactive) | -12.1% (inactive) | 101 | 89.2 | -7.47% (inactive) | 1% (inactive) | -18.5% (inactive) | -18.4% (inactive) | -1.3% (inactive) | 83.5% (inactive) | 88% (inactive) | 1.19% (inactive) | 5.45% (inactive)
9 | CCOC(=O)N1CCN(C(=O)c2ccc(CS(=O)(=O)c3ccc(OC)cc3)o2)CC1 | 88 | 88% (inactive) | 88% (inactive) | 104% (inactive) | 89.2% (inactive) | -9.97% (inactive) | 99.2 | 89.2 | -4.67% (inactive) | 0% (inactive) | -12.3% (inactive) | -27.2% (inactive) | -1.05% (inactive) | 104% (inactive) | 97.4% (inactive) | -0.045% (inactive) | 4.85% (inactive)
10 | COc1ccccc1N1CCN(C(=O)N2CCOCC2)CC1 | 107 | 87% (inactive) | 107% (inactive) | 86.9% (inactive) | 73.8% (inactive) | -9.12% (inactive) | 82.9 | 73.8 | -1.95% (inactive) | -5.57% (inactive) | -17.3% (inactive) | -6.65% (inactive) | -1.74% (inactive) | 95.9% (inactive) | 96.8% (inactive) | 1.06% (inactive) | 0.62% (inactive)
